# “And” between values parts separate entries of the source, which are not always exact repeats. Identical values can stand only once. Records with an inconclusive call do not appear. Some compounds were tested as several samples or in several runs, with calls that do not always agree. The source made the active and inactive calls.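 The calls were made as follows, unless noted: active = normalized viability below 100% at a tested concentration; inactive = the rest.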
# Tests used:
# [1] = viability loss in pontine glioma line – cell-based, SU-DIPG-XIII, MIPE4.0, CellTiter-Glo, qHTS, dose response (AID 1347061; cut-off not given, nearly all actives have AC50 up to about 37 µM;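 also: cells exposed to compound for 48 hours before readout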); conditions: CellTiter-Glo ATP luminescence
# [2] = viability loss in pontine glioma line – cell-based, JHH-DIPG-1, MIPE4.0, CellTiter-Glo, qHTS, dose response (AID 1347062; cut-off not given, nearly all actives have AC50 up to about 27 µM); conditions: JHH-DIPG-1 viability, CellTiter-Glo ATP luminescence
# [3] = viability loss in pontine glioma line – cell-based, SU-DIPG-IV, MIPE4.0, CellTiter-Glo, qHTS, dose response (AID 1347063; cut-off not given, nearly all actives have AC50 up to about 30 µM;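 also: compound exposure lasted 48 hours before the viability readout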); conditions: CellTiter-Glo ATP luminescence
# [4] = viability loss in pontine glioma line – cell-based, SU-DIPG-XXV, MIPE5.0, CellTiter-Glo, qHTS, dose response (AID 1347065; cut-off not given, nearly all actives have AC50 up to about 26 µM;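 also: cells exposed to compound for 48 hours before ATP readout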); conditions: CellTiter-Glo ATP luminescence
# [5] = growth inhibition of DIPG cells – cell-based, MIPE4.0 library, CellTiter-Glo luminescence, qHTS (AID 1347066; cut-off not given, nearly all actives have AC50 up to about 30 µM;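 also: cells exposed to compound for 48 hours before readout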); conditions: SU-DIPG-VI viability, CellTiter-Glo ATP luminescence
# [6] = compounds altering HSF1 focus formation in cells – imaging, Selleck Cancer Library (AID 1347162; in the data active = plate-normalised HSF1 focus index below about 0.46); conditions: human cells, HSF1 nuclear foci imaging, at 10 µM; SSMD: measured here: HSF1 foci SSMD mean; cell count: measured here: cell number; plate-normalised HSF1 focus index: stronger effect = lower value
# [7] = drug combination growth inhibition, ovarian cancer – cell-based, oncology-focused library, rucaparib conditional, profiling panel (AID 1508598); conditions: patient-derived ovarian cancer cells, CellTiter-Glo viability, 144 h, stronger effect = lower value
# [8] = growth inhibition, single agent or in combination, cell-based, chromothripsis tumors, cisplatin or BGB combos (AID 1671449; in the data active = inhibition above about 80%;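 also: cells exposed for 96 hours; 0% = vehicle DMSO and 100% = killing by high DMSO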); conditions: LFS_MB_P medulloblastoma cells
# [9] = growth inhibition, single agent and combos, cell-based, chromothripsis tumors, cisplatin or BGB combos (AID 1671450; in the data active = inhibition above about 80%;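 also: cells exposed to compound for four days; 0% = vehicle DMSO and 100% = cell killing by high DMSO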); conditions: HDN33 neuroblastoma cells, stronger effect = higher value
# [10] = growth inhibition, single agents and combos, ICB984, cell-based, cisplatin or BGB combos, synergistic combos for chromothripsis tumors (AID 1671451; call rule not given here;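 also: cells exposed for 96 hours before readout; 0% = vehicle DMSO and 100% = killing by high DMSO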); conditions: ICB984 medulloblastoma cells, drug combinations, stronger effect = higher value
# [11] = growth inhibition, single agents and combos, HTB85, cell-based, BGB or cisplatin IC20 combos, synergistic combos for chromothripsis tumors (AID 1671453; in the data active = inhibition above about 80%;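 also: cells exposed for 96 hours before readout; 0% = vehicle DMSO and 100% = high DMSO killing control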); conditions: HTB85 osteosarcoma cells, drug combinations, stronger effect = higher value
# [12] = growth inhibition, MDA-MB-436, cell-based, BGB or cisplatin combos, synergistic combos for chromothripsis tumors (AID 1671458; call rule not given here;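 also: cells exposed for 96 hours; 0% = vehicle DMSO and 100% = killing by high DMSO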); conditions: MDA-MB-436 breast carcinoma growth inhibition, drug combinations, stronger effect = higher value
# [13] = BT084 cell growth, single and combined drugs, ICGC_MB145, cisplatin and BGB IC40 combos (AID 1671461; in the data active = inhibition above about 80%;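 also: cells exposed to drugs for 96 hours; 0% = vehicle DMSO and 100% = high DMSO full killing control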); conditions: BT084 medulloblastoma cells, drug combinations, stronger effect = higher value
# [14] = RCMB18 cell growth, single agent and combined, cisplatin and BGB IC40 combos (AID 1671462; in the data active = inhibition above about 80%;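 also: cells exposed to compound for four days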); conditions: RCMB18 medulloblastoma cells, stronger effect = higher value
# [15] = CRL1545 cell growth, single agent and combined, cisplatin and BGB IC20 combos (AID 1671464; in the data active = inhibition above about 80%;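 also: cells exposed to compound for 96 hours before readout; 0% = vehicle DMSO and 100% = high DMSO killing control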); conditions: CRL1545 osteosarcoma cells, stronger effect = higher value
# [16] = measured here: with BGB IC20 combination, at 0.5 µM
# [17] = measured here: with cisplatin IC20 combination, at 0.5 µM
smiles,measurement,setting,value
C/C(=C\C(=O)Nc1ccccc1C(=O)O)c1ccc2ccccc2c1,outcome,[1],inactive
same,outcome,[2],inactive
same,outcome,[3],inactive
same,outcome,[4],inactive
same,outcome,[5],inactive
same,SSMD,[6],2.21 and 1.02
same,cell count,[6],7410 and 6940
same,plate-normalised HSF1 focus index,[6],1.08 (inactive) and 1.06 (inactive)
same,viability,"[7]; at 0.000305 µM, OCI-C5x cells, with rucaparib 10 µM, 100% = cells with rucaparib alone",89.1% (active)
same,viability,"[7]; at 0.000305 µM, OCI-C5x cells, without rucaparib",109% (inactive)
same,viability,"[7]; at 0.000305 µM, OCI-P5x cells, with rucaparib 20 µM, 100% = cells with rucaparib alone",107% (inactive)
same,viability,"[7]; at 0.000305 µM, OCI-P5x cells, without rucaparib",103% (inactive)
same,viability,"[7]; at 0.00122 µM, OCI-C5x cells, with rucaparib 10 µM, 100% = cells with rucaparib alone",102% (inactive)
same,viability,"[7]; at 0.00122 µM, OCI-C5x cells, without rucaparib",107% (inactive)
same,viability,"[7]; at 0.00122 µM, OCI-P5x cells, with rucaparib 20 µM, 100% = cells with rucaparib alone",96.8% (active)
same,viability,"[7]; at 0.00122 µM, OCI-P5x cells, without rucaparib",101% (inactive)
same,viability,"[7]; at 0.00488 µM, OCI-C5x cells, with rucaparib 10 µM, 100% = cells with rucaparib alone",92.9% (active)
same,viability,"[7]; at 0.00488 µM, OCI-C5x cells, without rucaparib",110% (inactive)
same,viability,"[7]; at 0.00488 µM, OCI-P5x cells, with rucaparib 20 µM, 100% = cells with rucaparib alone",112% (inactive)
same,viability,"[7]; at 0.00488 µM, OCI-P5x cells, without rucaparib",103% (inactive)
same,viability,"[7]; at 0.0195 µM, OCI-C5x cells, with rucaparib 10 µM, 100% = cells with rucaparib alone",111% (inactive)
same,viability,"[7]; at 0.0195 µM, OCI-C5x cells, without rucaparib",111% (inactive)
same,viability,"[7]; at 0.0195 µM, OCI-P5x cells, with rucaparib 20 µM, 100% = cells with rucaparib alone",106% (inactive)
same,viability,"[7]; at 0.0195 µM, OCI-P5x cells, without rucaparib",112% (inactive)
same,viability,"[7]; at 0.0781 µM, OCI-C5x cells, with rucaparib 10 µM, 100% = cells with rucaparib alone",95.3% (active)
same,viability,"[7]; at 0.0781 µM, OCI-C5x cells, without rucaparib",104% (inactive)
same,viability,"[7]; at 0.0781 µM, OCI-P5x cells, with rucaparib 20 µM, 100% = cells with rucaparib alone",109% (inactive)
same,viability,"[7]; at 0.0781 µM, OCI-P5x cells, without rucaparib",113% (inactive)
same,viability,"[7]; at 0.313 µM, OCI-C5x cells, with rucaparib 10 µM, 100% = cells with rucaparib alone",94.4% (active)
same,viability,"[7]; at 0.313 µM, OCI-C5x cells, without rucaparib",111% (inactive)
same,viability,"[7]; at 0.313 µM, OCI-P5x cells, with rucaparib 20 µM, 100% = cells with rucaparib alone",109% (inactive)
same,viability,"[7]; at 0.313 µM, OCI-P5x cells, without rucaparib",110% (inactive)
same,viability,"[7]; at 1.25 µM, OCI-C5x cells, with rucaparib 10 µM, 100% = cells with rucaparib alone",95.9% (active)
same,viability,"[7]; at 1.25 µM, OCI-C5x cells, without rucaparib",108% (inactive)
same,viability,"[7]; at 1.25 µM, OCI-P5x cells, with rucaparib 20 µM, 100% = cells with rucaparib alone",116% (inactive)
same,viability,"[7]; at 1.25 µM, OCI-P5x cells, without rucaparib",118% (inactive)
same,viability,"[7]; at 5 µM, OCI-C5x cells, with rucaparib 10 µM, 100% = cells with rucaparib alone",89.8% (active)
same,viability,"[7]; at 5 µM, OCI-C5x cells, without rucaparib",98.2% (active)
same,viability,"[7]; at 5 µM, OCI-P5x cells, with rucaparib 20 µM, 100% = cells with rucaparib alone",119% (inactive)
same,viability,"[7]; at 5 µM, OCI-P5x cells, without rucaparib",117% (inactive)
same,inhibition,"[8]; at 0.5 µM, stronger effect = higher value",102% (active) and -1.28% (inactive)
same,inhibition,"[8]; measured here: combination with BGB IC20, at 0.005 µM",9.03% and -7.31%
same,inhibition,"[8]; measured here: combination with BGB IC40, at 0.005 µM",-18.4% and -24.9%
same,inhibition,"[8]; measured here: combination with BGB IC40, at 0.05 µM",19.3% and -24.1%
same,inhibition,"[8]; measured here: combination with cisplatin, at 0.5 µM, stronger effect = higher value",113% and 3.01%
same,inhibition,"[8]; measured here: combination with cisplatin, at 5 µM, stronger effect = higher value",13.4% and -26.4%
same,inhibition,"[9]; BGB combo, at 5 µM",-23.7% and -49.5%
same,inhibition,[9]; at 0.5 µM,-19.3% (inactive) and -46.7% (inactive)
same,inhibition,"[9]; cisplatin combo, at 5 µM",-7.72% and -22.6%
same,inhibition,[9]; [16],-14.6% and -44.4%
same,inhibition,[9]; [17],-15.2% and -49.7%
same,inhibition,"[9]; single agent, at 5 µM",-14% and -26%
same,inhibition,"[10]; BGB IC20 combo, at 0.005 µM",-36.5% and -10.3%
same,inhibition,"[10]; BGB IC40 combo, at 0.005 µM",5.4% and -31%
same,inhibition,"[10]; BGB IC40 combo, at 0.05 µM",-10.6% and -21.5%
same,inhibition,[10]; at 0.5 µM,-6.99% (inactive) and -24.5% (inactive)
same,inhibition,"[10]; cisplatin combo, at 0.05 µM",-10.6% and -25.9%
same,inhibition,"[10]; cisplatin combo, at 0.5 µM",-7.39% and -29.2%
same,inhibition,"[10]; cisplatin combo, at 5 µM",6.72% and -34%
same,inhibition,"[10]; measured here: 5 uM single agent, at 5 µM",-9.64% and -30.6%
same,inhibition,[11]; at 0.5 µM,-22.4% (inactive) and -26.8% (inactive)
same,inhibition,"[11]; measured here: with BGB IC20, at 0.5 µM",-27.7% and -32.5%
same,inhibition,"[11]; measured here: with BGB IC20, at 5 µM",-14.9% and -24.4%
same,inhibition,"[11]; measured here: with cisplatin IC20, at 0.5 µM",-22.7% and -28.1%
same,inhibition,"[11]; measured here: with cisplatin IC20, at 5 µM",-19.8% and -17.3%
same,inhibition,"[11]; single agent, at 5 µM",-20.6% and -16.3%
same,inhibition,[12]; at 0.5 µM,-3.17% (inactive) and -21% (inactive)
same,inhibition,"[12]; measured here: BGB combination, at 0.5 µM",-3.42% and -32.5%
same,inhibition,"[12]; measured here: BGB combination, at 5 µM",-2.03% and -11.9%
same,inhibition,"[12]; measured here: cisplatin combination, at 0.5 µM",-4.64% and -12.8%
same,inhibition,"[12]; measured here: cisplatin combination, at 5 µM",-4.62% and -6.3%
same,inhibition,[13]; at 0.5 µM,-6.83% (inactive) and -5.19% (inactive)
same,inhibition,"[13]; cisplatin combination, at 0.5 µM",-15% and -25.6%
same,inhibition,"[13]; cisplatin combination, at 5 µM",-24.9% and -2.65%
same,inhibition,"[13]; measured here: BGB IC40 combination 0.05 uM, at 0.05 µM",-17.8% and 7.75%
same,inhibition,"[13]; single agent, at 5 µM",11.2% and -10.1%
same,inhibition,[14]; at 0.5 µM,-1.42% (inactive) and -24.1% (inactive)
same,inhibition,"[14]; cisplatin combo, at 5 µM",5.73% and -10.2%
same,inhibition,"[14]; measured here: BGB IC40 combination, at 0.05 µM",-5.49% and -16.6%
same,inhibition,"[14]; measured here: combination with cisplatin, at 0.5 µM",-31.4% and -50.1%
same,inhibition,"[14]; single agent, at 5 µM",-4.52% and -12.1%
same,inhibition,[15]; at 0.5 µM,-35.2% (inactive) and -65.1% (inactive)
same,inhibition,[15]; [16],-24.4% and -56.6%
same,inhibition,[15]; [17],-40.6% and -72.1%
same,inhibition,"[15]; single agent, at 0.05 µM",-15.5% and -44.7%
same,inhibition,"[15]; single agent, at 5 µM",-12.5% and -53.7%

# — PubChem BioAssay
